Laboratory results as given in PubChem BioAssay AID1159580 (chemical genetic matrix, 2015).
Screen size: about 5,500 compounds; about 2,000 (36%) were called active. Not shown: some 18% with an inconclusive outcome. Cut-off read from the data, not from the text of the source: active = normalized growth mostly below about 0.91 (no sharp cut-off); inconclusive = no clear call, values can overlap the other calls; inactive = mostly above about 0.92. The list shows a part of the results.

Assay: chemical genetic growth profiling, strain panel (AID 1159580);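 note: tested at 20 µM; growth read once vehicle control cultures reached saturation at 30 °C; 1 = growth at the plate median or of vehicle wells; lower values mean less growth of the strain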
Details: S. cerevisiae deletion strains, growth OD
[1] = locus YAL040C, strain CLN3, stronger effect = lower value
[2] = locus YCL061C, strain MRC1 (second series), stronger effect = lower value
[3] = locus YDR363W, strain ESC2, stronger effect = lower value
[4] = locus YER002W, strain NOP16, stronger effect = lower value
[5] = locus YGR078C, strain PAC10, stronger effect = lower value
[6] = locus YMR263W, strain SAP30, stronger effect = lower value
[7] = locus YMR307W, strain GAS1, stronger effect = lower value
[8] = locus YNL153C, strain GIM3, stronger effect = lower value
[9] = locus YNL175C, strain NOP13, stronger effect = lower value
[10] = locus YNL197C, strain WHI3, stronger effect = lower value
[11] = locus YNL224C, strain SQS1, stronger effect = lower value
[12] = locus YOR083W, strain WHI5 (second series), stronger effect = lower value

Measured: normalized growth

CN1C2CCC1CC(OC(c1ccccc1)c1ccc(Cl)cc1)C2 (stereo unspecified)
inactive: [1] 1.01 | [2] 1 | locus YDR150W, strain NUM1, stronger effect = lower value 0.997 | [3] 0.958 | [4] 1.04 | [5] 1.02 | [6] 0.997 | [7] 0.994 | [8] 0.987 | [9] 1.04 | [10] 1.03 | [11] 1.05 | [12] 1.01 | locus YPL241C, strain CIN2, stronger effect = lower value 0.993
active: locus YGR229C, strain SMI1, stronger effect = lower value 0.844

CN1C2CCC1CC(OC(=O)c1c[nH]c3ccccc13)C2 (stereo unspecified)
inactive: [1] 0.995 | [2] 1 | [3] 1.01 | [4] 0.994 | [5] 1.02 | locus YJR075W, strain HOC1, stronger effect = lower value 1 | [6] 1 | [7] 1.01 | locus YNL128W, strain TEP1, stronger effect = lower value 0.995 | [8] 1.01 | [9] 1 | [10] 1.02 | [11] 0.985 | locus YNL322C, strain KRE1, stronger effect = lower value 1.03 | [12] 1.01 | locus YPL055C, strain LGE1, stronger effect = lower value 1.02
